Experimental data from the supplement of paper PMC11732987, “Enantioselective OTUD7B fragment discovery through chemoproteomics screening and high-throughput optimisation” (Communications Chemistry, 2025).
Unmarked numbers belong to inactive results.

How the values were obtained:
Assay in all cases: log2 ratio of Biotin-Ahx-Ub-VS probe labelling (fragment/DMSO); higher = less target engagement (more negative = stronger competition), active = hit call of the paper (q ≤ 0.05, log2 ratio ≤ -1)
Conditions in all cases: compound concentration: 200 uM; treatment time: 3 h
OTUD6B = target: T1, OTUD6B (UniProt Q8N6M0)
T1 sequence (whole entry): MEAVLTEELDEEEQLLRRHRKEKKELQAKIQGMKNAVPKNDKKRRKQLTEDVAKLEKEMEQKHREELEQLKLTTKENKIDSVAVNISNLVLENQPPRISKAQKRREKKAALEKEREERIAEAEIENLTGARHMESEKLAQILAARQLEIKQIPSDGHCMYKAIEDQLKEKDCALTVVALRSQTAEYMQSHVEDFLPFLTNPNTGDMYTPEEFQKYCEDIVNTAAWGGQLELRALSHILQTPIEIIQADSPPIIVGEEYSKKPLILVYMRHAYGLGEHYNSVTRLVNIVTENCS
Method in brief: (§1)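 Lysate from HEK293T cells, 495 µg per sample in Tris/CHAPS/IGEPAL buffer with protease inhibitors, was treated for 3 h in triplicate with fragment at 200 µM or vehicle. Biotin-Ahx-Ub-VS was next added at 0.5 µM final for 1 h. The labelled DUBs were enriched with NeutrAvidin, digested with LysC and trypsin, and run by diaPASEF LC-MS/MS, with values given as average log2 fragment/vehicle ratios by unpaired t-test on global-median-normalised Spectronaut quantities of proteins with ≥2 unique peptides.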

OTUD7B = target: T2, OTUD7B (UniProt Q6GQQ9)
T2 sequence (whole entry): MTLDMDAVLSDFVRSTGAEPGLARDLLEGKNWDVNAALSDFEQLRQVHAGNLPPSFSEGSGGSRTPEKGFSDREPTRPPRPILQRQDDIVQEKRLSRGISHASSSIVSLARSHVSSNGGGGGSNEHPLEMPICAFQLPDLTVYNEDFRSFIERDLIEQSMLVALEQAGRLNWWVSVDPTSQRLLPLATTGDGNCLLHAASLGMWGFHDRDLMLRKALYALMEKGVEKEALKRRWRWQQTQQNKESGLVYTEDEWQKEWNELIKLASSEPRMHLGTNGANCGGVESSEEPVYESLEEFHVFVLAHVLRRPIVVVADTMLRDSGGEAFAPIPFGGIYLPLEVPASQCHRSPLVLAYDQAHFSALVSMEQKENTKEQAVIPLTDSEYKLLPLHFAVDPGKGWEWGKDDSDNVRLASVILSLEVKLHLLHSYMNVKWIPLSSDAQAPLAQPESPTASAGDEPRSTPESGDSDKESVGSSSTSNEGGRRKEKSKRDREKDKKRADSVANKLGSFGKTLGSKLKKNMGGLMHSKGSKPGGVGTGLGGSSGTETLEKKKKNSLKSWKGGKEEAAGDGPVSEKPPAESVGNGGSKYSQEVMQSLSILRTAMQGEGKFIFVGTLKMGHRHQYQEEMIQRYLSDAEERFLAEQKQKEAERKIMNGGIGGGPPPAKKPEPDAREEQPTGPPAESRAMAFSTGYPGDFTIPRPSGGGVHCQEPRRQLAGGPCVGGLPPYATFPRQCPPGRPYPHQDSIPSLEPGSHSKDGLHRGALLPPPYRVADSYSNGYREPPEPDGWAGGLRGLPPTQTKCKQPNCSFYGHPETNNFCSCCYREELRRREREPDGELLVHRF
Method in brief: as §1

PRPF8 = PRPF8 (UniProt Q6P2Q9)
Method in brief: as §1

PSMD7 = target: T3, PSMD7 (UniProt P51665)
T3 sequence (whole entry): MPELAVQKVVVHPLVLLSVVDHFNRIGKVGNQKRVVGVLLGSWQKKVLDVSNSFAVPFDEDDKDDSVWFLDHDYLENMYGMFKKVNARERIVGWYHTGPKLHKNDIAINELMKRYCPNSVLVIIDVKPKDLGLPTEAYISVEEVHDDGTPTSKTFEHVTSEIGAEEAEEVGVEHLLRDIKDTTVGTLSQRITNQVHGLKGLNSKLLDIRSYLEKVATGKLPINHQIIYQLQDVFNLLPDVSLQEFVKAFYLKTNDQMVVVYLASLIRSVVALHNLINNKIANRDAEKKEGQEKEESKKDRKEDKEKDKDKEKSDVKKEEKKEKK
Method in brief: as §1

UCHL1 = UCHL1 (UniProt P09936)
UCHL1, sequence (P09936 whole entry, looked up): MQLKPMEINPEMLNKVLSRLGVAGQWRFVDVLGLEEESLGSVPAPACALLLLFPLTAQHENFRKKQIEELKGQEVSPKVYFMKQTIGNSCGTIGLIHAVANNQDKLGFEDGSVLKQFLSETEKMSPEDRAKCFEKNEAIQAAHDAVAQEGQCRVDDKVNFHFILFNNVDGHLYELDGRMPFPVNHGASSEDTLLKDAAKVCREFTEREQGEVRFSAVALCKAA
Method in brief: as §1

UCHL3 = target: T4, UCHL3 (UniProt P15374)
T4 sequence (whole entry): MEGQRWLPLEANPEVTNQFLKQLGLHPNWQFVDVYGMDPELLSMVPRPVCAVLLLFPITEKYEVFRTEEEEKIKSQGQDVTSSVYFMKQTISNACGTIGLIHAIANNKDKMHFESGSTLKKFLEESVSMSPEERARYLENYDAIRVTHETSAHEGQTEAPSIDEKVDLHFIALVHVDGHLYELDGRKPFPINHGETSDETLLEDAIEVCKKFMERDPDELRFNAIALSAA
Method in brief: as §1

UCHL5 = target: T5, UCHL5 (UniProt Q9Y5K5)
T5 sequence (whole entry): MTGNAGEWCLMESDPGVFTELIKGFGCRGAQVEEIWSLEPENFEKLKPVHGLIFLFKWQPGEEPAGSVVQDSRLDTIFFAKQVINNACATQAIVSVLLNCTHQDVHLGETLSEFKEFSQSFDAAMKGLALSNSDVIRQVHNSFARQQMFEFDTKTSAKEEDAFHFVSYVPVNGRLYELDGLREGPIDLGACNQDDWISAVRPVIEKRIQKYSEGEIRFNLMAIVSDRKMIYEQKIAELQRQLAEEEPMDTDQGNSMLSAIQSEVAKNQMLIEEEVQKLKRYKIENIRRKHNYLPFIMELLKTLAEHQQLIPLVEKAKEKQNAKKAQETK
Method in brief: as §1

USP10 = USP10 (UniProt Q14694)
USP10, sequence (Q14694 whole entry): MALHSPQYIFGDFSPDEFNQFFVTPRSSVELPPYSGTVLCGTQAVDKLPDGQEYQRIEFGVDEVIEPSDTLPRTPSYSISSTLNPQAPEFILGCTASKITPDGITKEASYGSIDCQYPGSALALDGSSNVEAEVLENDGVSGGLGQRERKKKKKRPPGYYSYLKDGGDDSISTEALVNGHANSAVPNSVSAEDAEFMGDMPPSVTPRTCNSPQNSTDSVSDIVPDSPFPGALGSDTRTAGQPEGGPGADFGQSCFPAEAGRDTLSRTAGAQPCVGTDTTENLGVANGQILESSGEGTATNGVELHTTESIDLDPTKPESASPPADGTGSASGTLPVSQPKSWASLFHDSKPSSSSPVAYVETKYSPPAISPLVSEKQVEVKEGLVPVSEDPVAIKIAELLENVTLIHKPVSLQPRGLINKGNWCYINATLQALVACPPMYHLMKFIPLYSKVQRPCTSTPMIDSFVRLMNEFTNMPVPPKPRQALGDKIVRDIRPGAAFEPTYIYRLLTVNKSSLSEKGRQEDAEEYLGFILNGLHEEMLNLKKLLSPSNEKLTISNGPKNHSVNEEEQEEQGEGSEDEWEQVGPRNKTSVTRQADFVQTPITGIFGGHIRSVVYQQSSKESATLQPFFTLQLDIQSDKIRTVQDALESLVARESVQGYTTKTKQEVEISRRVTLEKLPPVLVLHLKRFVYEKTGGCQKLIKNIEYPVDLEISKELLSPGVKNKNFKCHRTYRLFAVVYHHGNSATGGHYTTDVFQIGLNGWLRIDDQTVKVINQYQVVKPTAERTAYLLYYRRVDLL
Method in brief: as §1

USP15 = target: T6, USP15 (UniProt Q9Y4E8)
T6 sequence (whole entry): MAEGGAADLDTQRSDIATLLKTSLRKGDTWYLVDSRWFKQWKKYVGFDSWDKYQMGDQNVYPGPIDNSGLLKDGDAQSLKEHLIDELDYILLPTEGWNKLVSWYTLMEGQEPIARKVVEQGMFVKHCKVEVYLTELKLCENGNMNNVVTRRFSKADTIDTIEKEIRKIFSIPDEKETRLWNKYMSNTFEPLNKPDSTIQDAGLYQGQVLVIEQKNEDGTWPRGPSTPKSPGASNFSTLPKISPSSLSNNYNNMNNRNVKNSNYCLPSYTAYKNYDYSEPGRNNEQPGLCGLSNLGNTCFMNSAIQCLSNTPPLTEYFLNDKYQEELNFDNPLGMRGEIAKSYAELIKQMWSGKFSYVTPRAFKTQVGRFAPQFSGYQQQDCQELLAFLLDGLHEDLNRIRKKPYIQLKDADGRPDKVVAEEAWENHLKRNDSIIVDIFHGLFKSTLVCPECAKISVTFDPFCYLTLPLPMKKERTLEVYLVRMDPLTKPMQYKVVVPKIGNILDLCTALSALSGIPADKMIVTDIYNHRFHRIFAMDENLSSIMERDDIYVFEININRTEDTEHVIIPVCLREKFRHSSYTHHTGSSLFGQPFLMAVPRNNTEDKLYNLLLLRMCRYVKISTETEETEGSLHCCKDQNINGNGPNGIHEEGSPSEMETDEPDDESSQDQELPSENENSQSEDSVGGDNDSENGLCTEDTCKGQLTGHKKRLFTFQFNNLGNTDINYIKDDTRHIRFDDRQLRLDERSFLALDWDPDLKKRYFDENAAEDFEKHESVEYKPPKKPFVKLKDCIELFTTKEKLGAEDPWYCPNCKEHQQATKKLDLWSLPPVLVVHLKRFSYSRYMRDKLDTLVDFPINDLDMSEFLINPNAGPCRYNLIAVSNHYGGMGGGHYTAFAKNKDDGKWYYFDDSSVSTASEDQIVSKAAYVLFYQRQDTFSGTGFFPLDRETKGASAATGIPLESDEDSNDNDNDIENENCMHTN
Method in brief: as §1

USP16 = USP16 (UniProt Q9Y5T5)
USP16, sequence (Q9Y5T5 whole entry, looked up): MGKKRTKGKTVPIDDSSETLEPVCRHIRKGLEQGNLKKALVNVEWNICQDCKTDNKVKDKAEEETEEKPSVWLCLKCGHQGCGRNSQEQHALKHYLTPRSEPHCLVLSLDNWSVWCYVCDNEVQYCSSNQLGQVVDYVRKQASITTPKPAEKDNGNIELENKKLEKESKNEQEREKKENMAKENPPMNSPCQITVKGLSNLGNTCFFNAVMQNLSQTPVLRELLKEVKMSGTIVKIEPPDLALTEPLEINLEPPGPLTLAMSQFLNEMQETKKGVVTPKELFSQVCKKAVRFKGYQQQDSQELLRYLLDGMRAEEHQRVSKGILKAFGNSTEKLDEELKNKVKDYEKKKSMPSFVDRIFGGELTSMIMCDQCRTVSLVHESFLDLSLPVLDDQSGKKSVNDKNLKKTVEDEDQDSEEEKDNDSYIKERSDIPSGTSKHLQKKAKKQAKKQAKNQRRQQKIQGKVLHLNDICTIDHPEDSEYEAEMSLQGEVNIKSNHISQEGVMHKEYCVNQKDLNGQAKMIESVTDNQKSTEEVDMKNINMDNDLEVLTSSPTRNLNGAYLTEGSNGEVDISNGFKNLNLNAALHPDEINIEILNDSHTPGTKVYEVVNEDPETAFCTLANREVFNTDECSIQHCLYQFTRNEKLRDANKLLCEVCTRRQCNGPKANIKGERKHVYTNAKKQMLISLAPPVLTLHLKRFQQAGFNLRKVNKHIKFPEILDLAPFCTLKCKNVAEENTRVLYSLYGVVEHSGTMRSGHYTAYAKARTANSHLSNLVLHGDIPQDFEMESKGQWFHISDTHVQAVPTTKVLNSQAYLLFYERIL
Method in brief: as §1

## Cl.O=C(CCl)N1CCC(Cc2nccs2)C1 (stereo not given)
OTUD6B
  log2 ratio of Biotin-Ahx-Ub-VS probe labelling: -0.205
OTUD7B
  log2 ratio of Biotin-Ahx-Ub-VS probe labelling: -0.436
PRPF8
  log2 ratio of Biotin-Ahx-Ub-VS probe labelling: -0.0505
PSMD7
  log2 ratio of Biotin-Ahx-Ub-VS probe labelling: -0.315
UCHL1
  log2 ratio of Biotin-Ahx-Ub-VS probe labelling: -1.01 (active)
UCHL3
  log2 ratio of Biotin-Ahx-Ub-VS probe labelling: -0.0765
UCHL5
  log2 ratio of Biotin-Ahx-Ub-VS probe labelling: -0.293
USP10
  log2 ratio of Biotin-Ahx-Ub-VS probe labelling: 0.0972
USP15
  log2 ratio of Biotin-Ahx-Ub-VS probe labelling: -0.249
USP16
  log2 ratio of Biotin-Ahx-Ub-VS probe labelling: 0.355
